# Screens from PubChem BioAssay.
# Most compounds without a hit are left out; they make up all but 3.9% or so of the library.
# PHOSPHO1 block – PHOSPHO1 (human) inhibition. hit rate 1.1% among 290,000. AID 1565. recombinant PHOSPHO1, absorbance phosphatase assay. inhibition, % at 13.3 µM; in the data active = inhibition above about 60%
# Target sequence (Q8TCT1 whole entry, looked up): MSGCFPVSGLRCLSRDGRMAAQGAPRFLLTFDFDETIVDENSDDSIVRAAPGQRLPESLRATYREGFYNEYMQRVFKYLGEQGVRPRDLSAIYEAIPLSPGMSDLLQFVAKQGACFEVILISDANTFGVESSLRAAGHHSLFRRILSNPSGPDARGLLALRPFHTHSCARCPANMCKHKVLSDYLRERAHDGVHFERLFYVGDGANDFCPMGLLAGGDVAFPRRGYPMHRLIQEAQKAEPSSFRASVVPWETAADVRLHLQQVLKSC
# SKKanGAS inh – inhibitors of SKKanGAS S. pyogenes growth in kanamycin (SK-promoter or general growth effect). BacTiter-Glo, 6 h. inhibition, % at 7.5 µM. hit rate 1.3% among 300,000. AID 1662;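 active = mean replicate score, as percent of positive control median, at least 50; inconclusive = mean below 50 but one replicate at or above 50; inactive = mean and every replicate below 50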;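 also: strain carries kanamycin resistance gene driven by streptokinase promoter and grows in 40 µg/ml kanamycin; loss of luminescence reflects streptokinase promoter inhibition or plain growth inhibition; 0% = median of DMSO wells and 100% = positive control at its reference dose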
# TPT1 inhibitor – C. albicans TPT1 enzyme inhibition; recombinant caTPT1, FP RNA substrate dephosphorylation; inhibition, % at 5 µM; hit rate 0.81% among 300,000;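 active = inhibition above the mean of all tested compounds plus 3 SD, set per screening campaign, cut at about 24% in these data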;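 also: plate controls were DMSO alone for no effect and ferristatin control at 100 nM for full effect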
# WT yeast gro inh – growth inhibition of WT yeast, mitochondrial fusion screen | mitochondrial fusion phenotypic screen, WT strain | inhibition, % at 10 µM | hit rate 2.1% among 190,000; in the data active = inhibition above about 58%; tested in S. cerevisiae
# Platelet DG rel – platelet dense granule release activity; human platelet-rich plasma, SFLLRN dense granule ATP release, luminescence; inhibition, %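 (compounds screened at 7.5 µM in platelet-rich plasma)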; hit rate 0.22% among 300,000; AID 1663;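 active = mean replicate score, as percent of positive control, at or above 50; inconclusive = mean below 50 but at least one replicate at or above 50; inactive = mean and every replicate below 50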
# Rtt109 Vps75 – inhibitors of Candida albicans Rtt109/Vps75 histone acetyltransferase. Q5AAJ8. purified Rtt109/Vps75, ThioGlo CoA-SH fluorescence, 4 h. inhibition, % at 34.9 µM. hit rate 0.16% among 330,000. AID 540336;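 active = inhibition of at least 50% in every replicate; inconclusive = best replicate reaches 50% inhibition but some replicates fall short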
# * hit, by the source's call; ? = inconclusive; / = not tested or not shown.
SMILES,PHOSPHO1 block,SKKanGAS inh,TPT1 inhibitor,WT yeast gro inh,Platelet DG rel,Rtt109 Vps75
COc1ccc(-n2c(-c3ccccc3[N+](=O)[O-])nc3ccccc3c2=O)cc1,47,2,/,/,-1,-4
OCC(Cl)CCl (stereo unspecified),/,/,/,/,/,7
Cc1cc2c(cc1C)NP(=S)(c1ccccc1)N2,/,/,/,/,/,5
Cn1ccnc1P(=S)(c1nccn1C)N1CCOCC1,76*,-6,-3,-2,-13,0
CCOc1ccc(C(C)=O)cc1Cn1ccsc1=N,38,-3,/,/,4,1
COc1ccccc1-n1c(Cc2ccccc2)nc2ccccc2c1=O,44,-12,0,-24,-6,1
CC1(C)CN=C(Nc2nc3ccccc3s2)S1,-31,61*,-4,6,1,2
CCCCCCCSc1cc(OC)c(CCNC)cc1OC,7,1,1,94*,2,?
COc1ccc(-c2cc(=O)oc3c(C)c(OC(C)C(=O)N4C[C@H]5C[C@@H](C4)c4cccc(=O)n4C5)ccc23)cc1 (stereo partly specified),23,8,-1,/,4,0
CCCCCSc1cc(OC)c(CCNC)cc1OC,16,3,-2,6,-12,14
CC=C(CC)C1(CC)C(=O)NC(=S)NC1=O,/,/,/,/,/,-5
O=C1NC(=S)N(Cc2ccco2)C(=O)/C1=C\c1cccs1,77*,/,/,15,/,/
CCOc1cccc(OCC)c2c(C)[n+](CC3CCCO3)c(C)c1-2 (stereo unspecified),95*,2,-8,16,10,4
Cc1c(C(c2ccc(Cl)cc2Cl)c2c(O)c3ccccc3oc2=O)c(=O)n(-c2ccccc2)n1C (stereo unspecified),21,17,0,75*,14,-14
CC(C)C12CN3CCN(CC(C3)C1O)C2 (stereo unspecified),-7,-1,-2,59*,-2,-4
CC(=O)Nc1ccc(C(=O)OCC(=O)Nc2ccc(Cl)cc2C(=O)c2ccccc2)cc1,-4,12,-1,40,2,9
C[C@H]1CC[C@@]2(C)[C@@H](CC[C@@H]3[C@@H]2CC[C@]2(C)[C@@H](O)CC[C@@H]32)C1,25,87*,0,/,5,5
N=c1c2c(n(Cc3ccc(Cl)cc3Cl)c3c1CCC3)CCCC2,-27,6,0,70*,2,13
Cc1nn(C)cc1/C=C1/CC2C3CC=C4CC(O)CCC4(C)C3CCC2(C)C1=O (stereo unspecified),/,27,-2,/,3,-1
CCCCCn1c(=O)c(C(=O)Nc2ncccc2C)c(O)c2ccccc21,14,101*,-4,/,0,-6
Oc1ccc(/C=N/NP(=S)(c2ccccc2)c2ccccc2)c(O)c1O,84*,2,-1,29,4,4
O=C(COC(=O)c1ccc(O)cc1)Nc1ccc(Cl)cc1C(=O)c1ccccc1,18,-9,-2,77*,-1,15
Cc1ccc(C2CC3CCC(C2)N3Cc2ccccc2F)cc1 (stereo unspecified),29,4,/,/,1,-3
CCOC(=O)c1c(NC(=O)c2c(N)n(CCCOC)c3nc4ccccc4nc23)sc2c1CCCC2,-5,56*,5,-15,-2,2
CC12CCC3C(CC=C4CC(O)CCC43C)C1C/C(=C\c1ccccc1F)C2=O (stereo unspecified),6,43,-2,65*,15,1
SMILES,PHOSPHO1 block,SKKanGAS inh,TPT1 inhibitor,WT yeast gro inh,Platelet DG rel,Rtt109 Vps75
COc1ccc(C2=NS(=O)(=O)N(C)C(C(=O)N3CCC4(CC3)OCCO4)=C2)cc1OC,26,0,-5,/,-4,15
CCCCCCn1c(N)c(C(=O)NCCN2CCOCC2)c2nc3ccccc3nc21,17,10,3,86*,1,8
CC[C@@H](O)C[C@H]1CCC[C@@]2(C[C@@H]3OC(=O)/C=C/[C@@](C)(O)[C@@H](O)[C@H](C)[C@@H](O)[C@H](OC4CCC(N(C)C)C(C)O4)[C@@H](O)[C@](C)(O)CCCCC/C=C/[C@@H]4CC(C)(C)O[C@@]4(O)C[C@H](O2)[C@H]3C)O1 (stereo partly specified),/,/,/,/,/,-1
COC12C(COC(N)=O)C3=C(C(=O)C(C)=C(N)C3=O)N1CC1C2N1C (stereo unspecified),27,111*,-1,/,-4,13
Cc1nn(Cc2ccc(Cl)cc2Cl)c(Cl)c1C(=O)O,-3,-7,-4,-12,6,-3
CC(=NCCc1ccccc1)c1c(O)[nH]c(=O)[nH]c1=O,32,-1,-1,/,30,-9
Cc1ccc(/C=C2/Sc3ccc(C(=O)N4CCC5(CC4)OCCO5)cc3NC2=O)cc1,40,53*,-15,/,-5,8
CN1C(=O)c2ccccc2Sc2ccc(C(=O)N3CCC4(CC3)OCCO4)cc21,52,-1,-1,16,0,0
CN(C)c1ccc(NC(=O)CN2C(=O)CN=C(c3ccccc3)c3cc(Cl)ccc32)cc1,60*,1,2,17,10,12
S=C(c1ccc(Cl)cc1)N1CCOCC1,62*,4,1,5,-1,-8
Cn1ccnc1P(=S)(c1nccn1C)c1nccn1C,28,6,-1,4,-1,/
Cn1c(CN2CCN(C(=O)COc3ccccc3)CC2)nc2cc([N+](=O)[O-])ccc21,-12,-2,0,-5,4,-5
CN1CCC(OC(=O)Cc2ccccc2)CC1,2,3,-2,-25,-1,-4
CCC(=NCCc1ccccc1)c1c(O)[nH]c(=O)[nH]c1=O,24,3,-3,/,73*,-2
CCCCCn1c(N)c(C(=O)NCCN2CCOCC2)c2nc3ccccc3nc21,32,7,0,11,5,-2
CCCCn1c(=O)c(C(=O)Nc2ccccc2C)c(O)c2ccccc21,30,1,0,/,13,4
CCOC(=O)c1c(NC(NC(=O)CF)C(Cl)(Cl)Cl)sc2c1CCCC2 (stereo unspecified),0,-2,0,69*,-1,-8
Cc1oc(-c2ccccc2)nc1CN1C(=O)C(C)N=C(c2ccccc2F)c2cc(Cl)ccc21 (stereo unspecified),-16,10,-1,80*,0,0
Nc1cc2nc3ccccc3nc2cc1N,60*,6,-28,/,-3,2
Cn1cc(C(O)CN2CCCCC2)c2ccccc21 (stereo unspecified),20,4,-1,/,3,-5
O=c1[nH]c(=S)n(CCC2=CCCCC2)c(O)c1/C=N/Nc1ccccc1,-163,0,19,/,-1,28
Cc1cc(C(C#N)c2ccc(Cl)cc2)c(Cl)cc1NC(=O)c1cc(I)cc(I)c1O (stereo unspecified),/,105*,-2,/,0,17
CC1=C(C(=O)O)N2C(=O)C(NC(=O)Cc3ccccc3)C2SC1 (stereo unspecified),9,95*,-3,/,-4,-3
